# Experiments:
# Settings in all cases: concentration: 1 μM, replicates: in singlicate; n = 1
# PRKD3 = tested on: PRKD3
# PRKG1 = tested on: PRKG1
# PRKG2 = tested on: PRKG2
# PRKR = tested on: T1, PRKR
# T1 construct: gene EIF2AK2
# PRKX = tested on: PRKX
# PRP4 = tested on: PRP4
# PYK2 = tested on: T2, PYK2
# T2 construct: gene PTK2B
# QSK = tested on: QSK
# RAF1 = tested on: RAF1
# RET = tested on: RET
# 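Note: KINOMEscan kinase panel screen.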
Compound,%Inh (PRKD3) [%],%Inh (PRKG1) [%],%Inh (PRKG2) [%],%Inh (PRKR) [%],%Inh (PRKX) [%],%Inh (PRP4) [%],%Inh (PYK2) [%],%Inh (QSK) [%],%Inh (RAF1) [%],%Inh (RET) [%]
O=C(Nc1n[nH]c2nc(-c3ccccc3)ccc12)C1CC1 [SB-708999],0,1,0,0,5,7,0,0,23,32
CCNc1nccc(-c2c(-c3ccc(F)cc3)ncn2C2CCN(C)CC2)n1,36,0,0,0,0,0,0,0,0,0
Cc1ccc(NC(=O)c2ccc(Cl)c(Cl)c2)cc1-c1ccc(C(=O)Nc2ccncc2)cc1 [GSK1398460],23,13,0,7,17,0,13,0,78,38
COc1ccc(NC(=O)c2ccoc2)cc1-c1ccc(C(=O)NCC2CC2)cc1 [GW810437],0,0,0,0,0,0,7,12,0,0
COc1cccc2c(-c3ccncc3)c(-c3ccc(F)cc3)nn12 [GW468513],43,0,0,0,10,25,12,0,33,22
CN(C)CCNS(=O)(=O)c1ccc(-c2ccnc3[nH]ccc23)cc1 [GSK977620],11,95.4,97.4,0,68,0,20,8,1,2
CC(C)(C)c1ccc(C(=O)Nc2cn3cc(-n4ccnc4)ccc3n2)cc1,0,0,7,0,41,22,8,0,10,0
Cc1ccc(O)cc1Nc1ccnc2ccc(C(C)(C)C)cc12 [GW856805],30,20,29,0,17,0,9,22,14,96
CSc1ccc(NC2=C(c3ccc(Cl)cc3)C(=O)NC2=O)cc1 [SB-317658],0,6,0,0,0,0,0,0,13,7
CNc1nccc(-c2ccc3c(N)n[nH]c3c2)n1 [GSK2206003],35,25,76,8,53,32,12,0,0,80
Cn1cc(-c2cnc(N)c3c(-c4ccc5c(c4)CCN5C(=O)Cc4ccccc4)csc23)cn1 [GSK2593074],0,0,0,8,0,0,6,1,0,34
Nc1ncc(-c2cn[nH]c2)c2scc(-c3ccc4c(c3)CCN4C(=O)Cc3ccccc3)c12 [GSK2593067],11,27,0,0,21,0,9,9,0,34
COc1cc(Nc2nccc(N3CCC(NC(=O)Nc4ccc5c(c4)OCO5)C3)n2)cc(OC)c1OC (stereo not drawn) [GSK1379766],0,0,0,0,33,50,15,3,0,28
Cl.O=C(Nc1ccc(Oc2ccc3[nH]c(NC(=O)c4ccco4)nc3c2)cc1)Nc1cc(C(F)(F)F)ccc1F [GW683134],37,12,0,0,20,27,10,0,94.7,99.9
COC(=O)Nc1nc2cc(Oc3ccc(NC(=O)Nc4cccc(SC)c4)cc3)ccc2[nH]1.Cl [GW697999],18,1,17,0,24,28,0,0,92.6,99.8
Cl.Cl.NCC(NC(=O)c1cc(-c2cccnc2)c(-c2ccnc3[nH]ccc23)s1)c1ccccc1 (stereo not drawn) [GSK1323434],34,45,68,0,56,29,10,13,12,28
Cc1ccc(C)c(NC(=O)Nc2ccc(C)c(-c3ccc(C(=O)Nc4ccncc4)cc3)c2)c1 [GSK1398473],38,31,0,14,20,0,0,8,89,23

Compound,%Inh (PRKD3) [%],%Inh (PRKG1) [%],%Inh (PRKG2) [%],%Inh (PRKR) [%],%Inh (PRKX) [%],%Inh (PRP4) [%],%Inh (PYK2) [%],%Inh (QSK) [%],%Inh (RAF1) [%],%Inh (RET) [%]
Nc1ncc(-c2ccc3nccc(-c4ccncc4)c3c2)cc1S(=O)(=O)N1CCCCC1 [GSK1693850],23,7,0,3,27,0,28,1,18,13
O=C1NC(=O)C(c2ccccc2Cl)=C1Nc1cccc(Cl)c1 [SB-342409],22,0,0,0,15,0,5,5,37,1
CN(c1ccc2c(c1)nc(NCc1ccccc1)n2C)c1ccnc(Nc2ccc(CS(C)(=O)=O)cc2)n1.Cl [GW811603],0,3,4,1,0,22,21,0,97.5,99.9
CN(c1ccc(NC(=O)Nc2cccc(Cl)c2)cc1)c1ccnc(N)n1.Cl [GW830707],0,0,0,0,0,12,0,15,17,50
N#Cc1cnc2cc(-c3cnc(CNCCN4CCOCC4)s3)ccc2c1Nc1ccc(Oc2ccccc2)cc1 [GW664114],9,0,0,4,4,51,4,0,0,60
COc1cccc(NC(=O)NCCNc2ccnc(Nc3ccc(F)cc3)n2)c1 [GSK1379879],0,4,0,0,14,49,21,0,15,0
COc1ccc(C2=C(Nc3cccc(O)c3)C(=O)NC2=O)cc1 [SB-390766],0,0,0,0,0,49,0,12,96.2,25
COc1cccc(CC(=O)N2CCc3cc(-c4cn(C)c5ncnc(N)c45)ccc32)c1 [GSK2608899],0,22,0,15,3,0,25,11,0,37
CC(=O)Nc1cn2nc(Oc3cccc(NC(=O)c4cccc(C(F)(F)F)c4)c3)ccc2n1,0,11,13,4,0,0,7,0,99.8,100
N#CC1(c2cccc(C(=O)Nc3cccc(Oc4ccc5nc(NC(=O)C6CC6)sc5n4)c3)c2)CC1,0,16,0,7,0,21,0,18,100,100
Fc1cc(Cl)ccc1Nc1ccnc2cc(-c3ccc(CN4CCOCC4)o3)ccc12 [GW560109],19,25,0,0,24,44,5,70,11,99.8
O=C(Nc1n[nH]c2nc(-c3ccccc3O)ccc12)C1CC1 [SB-711880],0,0,28,10,1,0,4,33,0,0
CCn1cnc2c(NCc3ccccc3)ncnc21 [SKF-96418],0,0,0,8,0,41,0,10,17,0
CN(c1ccc(F)c(NC(=O)c2cccc(OC(C)(C)C#N)c2Cl)c1)c1ccc2nc(NC(=O)C3CC3)sc2n1,0,0,3,0,1,18,3,0,96.1,100
Nc1cccc(-c2ccc3c(N)n[nH]c3c2)c1 [GSK2193613],0,20,19,0,7,19,5,0,0,5
Cn1cc(-c2ccc3c(c2)CCN3C(=O)Cc2cc(F)cc(F)c2F)c2c(N)ncnc21 [GSK2634140],0,0,0,2,16,21,12,0,18,5

# From article PMC5540273 (PLoS ONE, 2017)
